Measurements reported in PubChem BioAssay AID488969 (Vanderbilt High Throughput Screening Facility, 2010).
In all, about 110,000 compounds were measured (“z-score”: median about -0.1, highest 2% from about 2 on). The list comes from a sample in which the highest values are over-represented; it also holds similar structures and randomly drawn compounds. Activity calls are given as the source filed them.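 How the source made its calls: active means z-score in the third read window above 3 or below -3; inactive means the rest.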

Biological target: Metabotropic glutamate receptor 8 (Rattus norvegicus) (UniProt P70579)
Experiment: mGluR8 Gi/Go-coupled signaling modulation – cell-based, rat, thallium flux, HTS, primary screen (AID 488969)
Conditions: HEK293 rat mGluR8, GIRK (G protein-gated inwardly rectifying potassium channel) thallium flux, FluoZin2; at 10 µM; stronger effect = higher value; submaximal glutamate (EC20) added with thallium

Chain of Metabotropic glutamate receptor 8 (Rattus norvegicus) (P70579 whole entry, looked up): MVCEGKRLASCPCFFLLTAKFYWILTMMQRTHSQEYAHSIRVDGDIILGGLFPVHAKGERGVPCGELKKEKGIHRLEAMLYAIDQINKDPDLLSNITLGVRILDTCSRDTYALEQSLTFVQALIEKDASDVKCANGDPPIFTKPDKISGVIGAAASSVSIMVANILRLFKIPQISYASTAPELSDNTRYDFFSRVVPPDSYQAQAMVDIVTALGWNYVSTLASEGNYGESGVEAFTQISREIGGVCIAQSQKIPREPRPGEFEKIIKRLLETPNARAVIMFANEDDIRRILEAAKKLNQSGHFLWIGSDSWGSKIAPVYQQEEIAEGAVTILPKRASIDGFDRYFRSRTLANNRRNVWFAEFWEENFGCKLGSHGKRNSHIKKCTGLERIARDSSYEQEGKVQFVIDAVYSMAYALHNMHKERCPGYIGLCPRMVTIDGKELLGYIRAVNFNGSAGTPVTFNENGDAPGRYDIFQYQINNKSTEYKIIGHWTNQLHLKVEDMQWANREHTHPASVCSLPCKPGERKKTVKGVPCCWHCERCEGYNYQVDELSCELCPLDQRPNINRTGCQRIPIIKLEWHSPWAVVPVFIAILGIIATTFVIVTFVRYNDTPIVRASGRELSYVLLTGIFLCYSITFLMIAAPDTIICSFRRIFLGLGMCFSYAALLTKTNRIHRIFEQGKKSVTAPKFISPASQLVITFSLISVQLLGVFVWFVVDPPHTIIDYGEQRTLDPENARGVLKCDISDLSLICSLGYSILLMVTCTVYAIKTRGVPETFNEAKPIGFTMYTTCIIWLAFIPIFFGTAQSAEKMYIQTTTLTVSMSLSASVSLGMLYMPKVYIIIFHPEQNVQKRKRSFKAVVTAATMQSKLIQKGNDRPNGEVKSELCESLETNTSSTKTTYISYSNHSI

SMILES | z-score
CCNC(=S)Nc1cc(Cl)ccc1Oc1ccccc1 | 0.269
Cn1c(O)c(C=NCC2CCNCC2)c(=O)n(C)c1=O | 0.695
O=C(COC(=O)C1CC2C=CC1C2)Nc1ccc2c(c1)OC(F)(F)O2 (stereo not given) | 4.04 (active)
C#CC(CO)N(CCN(Cc1ccccc1)C(C#C)CO)Cc1ccccc1 (stereo not given) | 2.19
CCCCCCCn1ccc(=N)cc1 | -0.268
O=C(Nc1ccc(Cl)cc1)N1CCCN(Cc2ccc(F)cc2)C1 | 2.53
C1=C(CCNCC2CC2)CCCC1 | 0.204
Cc1cccc(C(C)(C)C)c1OCCCCN1CCCC1 | 2.48
Cc1ccc(Cl)c2c1NC(=O)C2(O)CC(=O)c1ccc(F)cc1 (stereo not given) | -0.203
C/C(=N/NC(=O)CNc1ccc(C)cc1)c1ccc(Br)s1 | 0.214
CCNC(=S)N/N=C(\C)c1cc2ccccc2o1 | 8.26 (active)
CCN(CC)CCN(Cc1cc2cc(C)ccc2[nH]c1=O)C(=S)NCc1ccco1 | 0.381
Cc1c(N(C)C)nc2ccccc2c1N | 2.03
COc1ccc2nc(Nc3nc4cc5c(cc4s3)OCO5)sc2c1 | 0.175
O=[N+]([O-])c1cccc(S(=O)(=O)N2CCC(c3nc(-c4ccncc4)no3)CC2)c1 | -0.207
O=C(NCC1CCCO1)C1CCN(S(=O)(=O)c2cccc3cccnc23)CC1 (stereo not given) | -0.104
Cc1cccc(N2C(=S)N=C(Nc3c(C)cccc3C)C23CCOC(C)(C)C3)c1 (stereo not given) | -0.179
CCc1ccccc1N1C(=O)c2ccccc2S1(=O)=O | -0.409
COc1ccc(OC)c(NC(=O)CSc2nnc(Cn3nnc4ccccc43)n2C)c1 | -0.116
C=CCNC(=O)C1CC(=O)N(c2ccc(OCC(=O)Nc3ccc(OC)cc3)cc2)C1 (stereo not given) | -0.466
O=[N+]([O-])c1ccc(/C=N/NC(=S)Nc2ccccc2F)o1 | 6.05 (active)
O=C(Nc1ccc2oc(-c3ccncc3)nc2c1)c1ccccc1F | -0.225

SMILES | z-score
COC(=O)C(Cc1ccc(O)cc1)NC(=O)CCC(=O)Nc1ccc(S(N)(=O)=O)cc1 (stereo not given) | -0.14
Cc1ccc(C(=O)Nc2nnc(-c3ccco3)o2)cc1C | 0.973
O=C(O)CC(Cc1ccccc1)c1ccc2c(c1)OCO2 (stereo not given) | 0.249
COc1ccc(C(=O)/C=C/c2cn(CN3CCN(C)CC3)c3ccccc23)cc1 | -0.629
CCOC(=O)N1CCN(c2c(F)cc3[nH]c(=S)[nH]c3c2Br)CC1 | 6.26 (active)
CCCCNC(=S)N/N=C1\CCCCc2ccccc21 | 2.17
COC(=O)c1sccc1NC(=O)CSc1ccccc1NS(=O)(=O)c1ccc(Cl)cc1 | 3.6 (active)
Fc1ccccc1NC(=S)Nc1ccc(Br)cc1 | 0.657
CNC(=S)N/N=C(\C)c1ccc(C)c(C)c1 | 1.2
CCC(C)(C)C1CCC(=NNC(=O)c2ccoc2C)CC1 (stereo not given) | -0.259
CC(C)n1c(=O)[nH]c2ccccc21 | 1.11
COc1cc(C=O)c(Br)cc1OCc1ccc(C)cc1 | -0.101
O=C(CS(=O)CC(=O)N(c1ccccc1)C(C(=O)NC1CCCCC1)c1ccco1)Nc1ccc(F)cc1 (stereo not given) | -0.245
S=C(Nc1ccccc1)Nc1nc2ccccc2n1CCOc1ccc(Cl)cc1 | 1.72
Cc1cc(C)n2nc(SCc3cc(=O)n4ccccc4n3)nc2n1 | -0.0377
CC(C)N1CC(C(=O)Nc2ccc(Br)c(Cl)c2)CC1=O (stereo not given) | 0.0942
Cc1cc(N2CCN(c3ccccc3)CC2)nc(NCc2ccccc2)n1 | 3
COC(=O)c1ccccc1NC(=O)C1CC(=O)N(c2ccc(F)cc2)C1 (stereo not given) | 2.15
COc1cccc(C(=O)/C=C/Nc2cccc(O)c2)c1 | -0.665
O=C(CCn1c(=O)c2ccccc2n(CC(=O)NC2CCCC2)c1=O)NCc1ccco1 | -0.258
COc1ccccc1/C=C/C(=O)NC(=S)Nc1ccc(S(=O)(=O)N(C)c2ccccc2)cc1 | 0.119
COc1c(Cl)cc(Cl)cc1C(=O)Nc1ccc(NC(=O)c2cccs2)cc1 | 0.021

SMILES | z-score
CC1CCN(c2nc3c(c(=O)[nH]c(=O)n3C)n2CCSc2nc3ccccc3o2)CC1 | 0.0449
CCOC(=O)c1sc(NC(=S)NC(=O)c2ccco2)nc1C | 7.57 (active)
COc1ccc(Cc2nnc(SCc3c(C)noc3C)n2C2CCCCC2)cc1OC | 0.045
Cc1cc(S(=O)(=O)N2CCCC2)ccc1OCC(=O)N1CCOCC1 | 0.0243
COc1ccc(NC(=S)N/N=C2\CC(C)(C)Oc3ccc(OC)cc32)cc1 | -0.239
CCN(CC)S(=O)(=O)c1ccc(N2CCOCC2)c(NC(=O)Cc2ccc(Cl)cc2)c1 | 0.141
COC(=O)c1sccc1NC(=O)CSc1ccc(Cl)cc1 | 0.289
COC(=O)c1sccc1NC(=O)CSc1ccccc1NS(=O)(=O)c1ccc(F)cc1 | 0.941
COc1ccc(CNC(=O)CSCc2cnn(-c3ccccc3)c2-n2cccc2)cc1 | 0.0302
Oc1ccc(CNc2ccccc2)c2cccnc12 | 0.0879
O=c1c(-c2ccc(Cl)cc2)[n+]([O-])c2ccccc2n1O | 14 (active)
c1ccc(CCNc2nc(-c3cccnc3)cs2)cc1 | -0.023
O=C(Nc1ccc(N2CCCC2)c(Cl)c1)c1ccc2c(c1)OCCO2 | 2.58
O=C1NC(c2ccccc2)C(C(=O)c2cccs2)C(O)(C(F)(F)F)N1 (stereo not given) | -0.23
CCc1cccc(NC(=O)C2CCCC2)c1 | 0.366
O=C(Nc1ccncc1)Nc1ccccn1 | -0.133
Oc1cccc(/C=N/Nc2cc(N3CCOCC3)nc(N3CCOCC3)n2)c1 | -0.242
CCCCc1c(O)nc(SCC(=O)N2CCOCC2)[nH]c1=O | 0.0929
CCOc1ccccc1N(CC(=O)Nc1ccccc1C(=O)O)S(C)(=O)=O | 0.403
CC(=O)c1c(C)[nH]c(C(=O)COC(=O)CNS(=O)(=O)c2ccccc2)c1C | -0.187
CC(=O)c1c(C)[nH]c(C(=O)N2CCN(C(=O)c3ccco3)CC2)c1C | -0.564
COC(=O)c1c(NS(=O)(=O)c2ccc3ccccc3c2)sc2c1CCCC2 | 0.384

SMILES | z-score
Cc1noc(C)c1S(=O)(=O)N1CCCC(C(=O)N2CCC(C)CC2)C1 (stereo not given) | 1.01
CCN(CC)CCCn1c(C)cc2c(c1=O)C(c1cccc(Cl)c1)C(C#N)=C(N)O2 (stereo not given) | 2.38
c1coc(CN(Cc2ccco2)c2ncnc3c2oc2ccccc23)c1 | -2.18
Cc1ccc(C(=O)CNc2cccc(Cl)c2)cc1 | -0.0331
COc1cccc(C(=O)Nc2c(F)c(F)c(F)c(F)c2F)c1 | -0.711
COc1cc(CNC2CCCC2)cc(Cl)c1OCc1ccccc1Cl | 0.0424
O=C(NNC(=O)c1cccnc1SCc1cccc([N+](=O)[O-])c1)c1ccc(F)cc1 | 0.33
Cc1ccc(-c2ccc(C(=O)O)[nH]2)cc1 | 2.4
CCOc1cc(C)c(Cl)cc1S(=O)(=O)NCc1ccc2c(c1)OCO2 | -0.837
CN(C(=S)NC(=O)CCCOc1ccc(Cl)cc1Cl)c1ccccc1 | 4 (active)
CCOC(=O)c1ccc(NC(=O)CSc2nnc(COc3ccccc3)n2C)cc1 | -0.177
CC1CC(C)CN(CCCn2c(=S)[nH]c3ccccc3c2=O)C1 (stereo not given) | 14.4 (active)
CC(=O)c1c(C(C)=O)c(C)n(CCCCn2c(C)c(C(C)=O)c(C(C)=O)c2C)c1C | -0.0757
CC(=O)N(c1ccccc1)c1nc(C)cc(C)c1C#N | -0.111
c1ccc(-n2nnnc2-n2ccnc2)cc1 | 0.463
Cc1ccc(NC(=O)CSCCc2ccccn2)nc1 | 0.022
O=C(COC(=O)c1ccc(-c2nnc(-c3ccccc3)o2)cc1)c1ccccc1 | -0.145
CC(CCc1ccccc1)NC(=O)C(=O)Nc1ccccc1 (stereo not given) | -0.109
Cc1ccc2[nH]c(=O)c3cc(C(=O)NCCN4CCN(C)CC4)sc3c2c1 | 0.666
CCN(CC)S(=O)(=O)c1ccc(C(=O)OCCNC(=O)c2cccnc2)cc1 | -0.485
Cc1c(C(=O)Nc2ccccc2[N+](=O)[O-])csc1-c1ccccc1 | -0.152
O=C1c2ccccc2CN1CCNS(=O)(=O)c1ccc(Cl)cc1 | -0.0894

SMILES | z-score
O=C(CSc1nc2c(sc3ccccc32)c(=O)n1CCO)NCC1CCCO1 (stereo not given) | 0.0816
CCCCN(CCCNC(=O)C1CCN(S(=O)(=O)N2CCOCC2)CC1)c1ccccc1 | -1.17
CCOc1ccc(-c2nnn(CC(=O)NCc3ccco3)n2)cc1OCC | 0.241
COC(=O)c1cc(=O)n(CCc2ccccc2F)c(=Nc2ccc(F)c(Cl)c2)s1 | -0.11
Cc1ccc(-n2c([C@@H]3C[C@H]3c3ccccc3)n[nH]c2=S)cc1 | 0.209
COc1ccc(S(=O)(=O)Nc2ccc(C)cc2)cc1OC | -0.166
Cc1cc(/C=C(\C#N)C(=O)Nc2ccccc2)c(C)n1-c1ccc2c(c1)OCO2 | -0.335
O=C(C1CCCN(Cc2ccccc2)C1)N1CCCCC1 (stereo not given) | 0.122
C=CCONC(=O)c1cc(OCC(F)(F)F)ccc1OCC(F)(F)F | -0.0898
O=C(NCc1ccccc1)/C(=N\O)c1ccccc1 | 0.503
CN1C(=O)c2ccc(NC(=O)c3ccc(N4CCCCC4)c([N+](=O)[O-])c3)cc2C1=O | -0.139
O=C(CCC(=O)OCc1ccc(Br)cc1)Nc1ccccc1 | -0.0471
Cc1ccsc1/C=N/n1c(C2CCCCC2)n[nH]c1=S | 0.383
N=c1c2c(ncn1CCN1CCOCC1)Oc1ccc3ccccc3c1C2c1ccccc1 (stereo not given) | 4.03 (active)
CCN(CC)c1ccc2cc(-c3nnc(-c4ccc(Br)cc4)o3)c(=O)oc2c1 | -4 (active)
Cc1nc2ccccc2n1CC(O)Cn1c2ccccc2c2ccccc21 (stereo not given) | 0.752
O=C(Cc1ccccc1)NC(NC(=S)Nc1cc(Cl)ccc1Cl)C(Cl)(Cl)Cl (stereo not given) | -0.195
CC(NC(=O)COC(=O)c1cc(NS(=O)(=O)c2ccc(Cl)c([N+](=O)[O-])c2)ccc1O)C1CC2CCC1C2 (stereo not given) | -0.436
O=C(c1ccc(-n2cnnn2)cc1)N1CCCCC1 | 0.294
Cc1sc2ncnc(NCc3ccco3)c2c1C | -0.47
CCn1c(SCC(=O)Nc2cccc(C(C)=O)c2)nnc1C(C)C | 2.28
Cc1ccc(/C=N/NC(=O)c2cccs2)s1 | 1.3
